Hit rate of the full screen: of about 350,000 compounds, about 31,000 (8.9%) were called active. Another 15% or so got no clear call; they are omitted. The call rests on the fitted dose curve; in most records, active means well fitted inhibition curve with a large enough effect; inconclusive means small, poorly fitted or top-dose-only effect; inactive means no such curve, though single readings can be large or run the other way. What follows is part of a selection rich in actives, with near analogues and random picks from the rest.
Molecular target: Histone-lysine N-methyltransferase EHMT2 (Homo sapiens) (UniProt Q96KQ7)
Assay: qHTS Assay for Inhibitors of Histone Lysine Methyltransferase G9a; further: nearly all actives have a fitted effect of over 75% in size
Conditions: G9a H3K9 monomethylation, AlphaScreen, 2 h; series mostly up to 59 µM; activity, negative = inhibition: at the top concentration
How it was run: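 Readings reflect AlphaScreen signal from monomethyl-H3K9 antibody detection. HMT at 20 nM; substrate b-H3K9 500 nM; cofactor SAM 20 uM; 2 h RT reaction; compounds tested as titrations in qHTS with 15 min preincubation.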
On the % scale 0 is the no-effect control and ±100 the full control effect; potency means the concentration at half of the fitted maximal effect.

Chain of Histone-lysine N-methyltransferase EHMT2 (Homo sapiens) (Q96KQ7 913-1193 limits assumed): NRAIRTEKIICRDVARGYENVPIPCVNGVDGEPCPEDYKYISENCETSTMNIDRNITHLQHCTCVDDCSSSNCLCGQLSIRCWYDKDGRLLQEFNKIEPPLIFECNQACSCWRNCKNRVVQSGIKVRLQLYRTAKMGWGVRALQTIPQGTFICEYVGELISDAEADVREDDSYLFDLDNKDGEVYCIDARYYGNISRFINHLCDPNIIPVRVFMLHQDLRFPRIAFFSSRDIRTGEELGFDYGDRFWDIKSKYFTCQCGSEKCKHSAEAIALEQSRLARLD

Compound | activity, negative = inhibition | Potency
O=C(NC1CCCC1)C(=O)c1c[nH]c2ccccc12 | 47.4% [at 102 µM] (inactive) | –
CCc1ccccc1NC(=O)N1CCN(C(=O)c2nsc3ccccc23)CC1 | 12.5% (inactive) | –
Cc1cccc(C(=O)NCCCN2CCCC2=O)c1 | 16.7% [at 102 µM] (inactive) | –
COc1cc(C2C(C(=O)c3ccc(C)o3)=C(O)C(=O)N2Cc2cccnc2)ccc1O (configuration not stated) | -13.2% (inactive) | –
CC1=C(c2ccc(F)cc2)S(=O)(=O)N=C1N1CCC(C(=O)NCCc2ccccc2C)CC1 | 0.174% (inactive) | –
CC(C)N1C(=O)C2C(C(=O)NC3CCCCC3)C3C=CC2(O3)C1C(=O)NC1CCCC1 (configuration not stated) | -8.2% (inactive) | –
CC1CCN(C(=O)/C(=C\c2ccccc2)NC(=O)c2ccccc2)CC1 | 4.64% [at 102 µM] (inactive) | –
C=CCn1c(SCc2ccccc2)nc2c1c(=O)[nH]c(=O)n2C | – | 31.6 µM (active)
Cc1ccc(Cl)cc1NC(=O)C(C)n1nnc2sc(-c3ccccc3)cc2c1=O (configuration not stated) | – | 1.12 µM (active)
CCc1ccc(NC(=O)CN2C(=O)C(c3ccccc3)=NC23CCCCCC3)cc1 | 9.48% (inactive) | –
Cc1cn([C@H]2CC(F)[C@@H](CO)O2)c(=O)[nH]c1=O (some centres not stated) | 8.73% [at 12.7 µM] (inactive) | –
Cc1cc(C(=O)Nc2nnc(C3CC3)s2)c(C)s1 | 11.4% [at 12.7 µM] (inactive) | –
CCOC(=O)c1c(C)[nH]c(C(=O)OCC(=O)c2ccc(OC)cc2OC)c1C | 4.02% [at 0.501 µM] (inactive) | –
Cc1sc(NC(=O)C2=COCCO2)c(C#N)c1C | – | 11.2 µM (active)
COc1ccc(NC(=O)CSc2nc3ccccc3n2CC(=O)N2CCCCC2C)cc1 (configuration not stated) | 16.3% (inactive) | –
O=C1CC(c2cccc(Cl)c2)CC(O)=C1C=Nc1ccccc1 (configuration not stated) | 19.3% (inactive) | –
CCN(CC)CCN(C(=O)c1cc(Cl)sc1Cl)c1nc2cc3c(cc2s1)OCO3 | – | 50.1 µM (active)
CC(C)(COC(=O)Nc1ccccc1)COC(=O)Nc1ccccc1 | -24.1% [at 2.33 µM] (inactive) | –
Cc1ccc(Cl)cc1N(C)C(=O)Cn1nc(Cc2cccnc2)c2ccccc2c1=O | -0.885% (inactive) | –

Compound | activity, negative = inhibition | Potency
CN(CC(=O)Nc1ccc(F)c(F)c1F)C(=O)Cn1cnc2c1c(=O)n(C)c(=O)n2C | 25.9% [at 12.7 µM] (inactive) | –
COc1ccc(NC(=O)CCCN2C(=O)C(c3ccccc3)Oc3cccnc32)cc1 (configuration not stated) | -1.84% (inactive) | –
O=C(Nc1ccccc1)c1cc2ccccc2[nH]1 | 9.33% (inactive) | –
CC(Oc1cc2oc(=O)c3c(c2cc1Cl)CCCC3)C(=O)NCc1ccncc1 (configuration not stated) | 5.02% [at 102 µM] (inactive) | –
O=C(CNC(=O)c1ccccc1Br)NCCSc1ccc(Br)cc1 | -0.242% [at 102 µM] (inactive) | –
CN(C(=O)COC(=O)c1cc(-c2ccco2)nc2ccccc12)C1CCS(=O)(=O)C1 (configuration not stated) | – | 2.51 µM (active)
COc1ccccc1NC(=O)C1=C(C)Nc2nc(SCC(=O)c3ccc(C)cc3)nn2C1c1ccccc1C (configuration not stated) | -0.656% (inactive) | –
COc1cc(OC)cc(C(=O)NNC(=O)CNC(=O)c2ccc(Br)o2)c1 | -1.19% [at 102 µM] (inactive) | –
COc1ccc(C(=O)Nc2c(Cl)cc(Cl)cc2C(=O)N2CCC(C)CC2)cc1 | 14.3% (inactive) | –
Cc1[nH][nH]c(=O)c1N=Nc1ccccc1 | – | 50.1 µM (active)
CCOC(=O)Cc1ccc(NC(=O)Nc2c[nH]c(=O)[nH]c2=O)cc1 | -37.2% (inactive) | –
Cn1c(=O)nc2n(-c3ccc(Br)cc3)c3cccc(Cl)c3cc-2c1=O | -6.92% (inactive) | –
CN(C(=O)CC1C(=O)NCCN1Cc1ccc(F)cc1Cl)C1CCCCC1 (configuration not stated) | 0.263% [at 102 µM] (inactive) | –
O=C(c1ccc(F)cc1)N1CCC(C(=O)N2CCN(S(=O)(=O)c3ccccc3Br)CC2)CC1 | 4.58% [at 102 µM] (inactive) | –
CC(C)(C)NC(=O)CSc1nc(-c2ccc(F)cc2)cc(C(F)(F)F)n1 | -8.07% (inactive) | –
CCOc1cc(N2CCOCC2)c(OCC)cc1NC(=O)c1ccc(C)s1 | – | 44.7 µM (active)
Cc1nc2nc(SCC(=O)c3ccccc3)[nH]c2cc1Br | -7.31% [at 102 µM] (inactive) | –
COc1cccc(C(=O)Nc2ccc(N3CCN(C(=O)c4ccco4)CC3)cc2)c1 | -10.2% [at 102 µM] (inactive) | –
COCCNC(=O)CSc1nc(-c2ccccc2)[nH]c1-c1ccc(C)cc1 | -23.6% (inactive) | –

Compound | activity, negative = inhibition | Potency
O=C(NCC(c1ccc(Cl)cc1)N1CCOCC1)c1ccccc1F (configuration not stated) | 0.409% (inactive) | –
CCOC(=O)c1cc2c(=O)n3ccccc3nc2n(CC2CCCO2)c1=NC(=O)c1ccc(C(C)(C)C)cc1 (configuration not stated) | 7.45% (inactive) | –
CCN1C(=O)[C@H]2[C@@H](c3ccc(-c4ccc(OC)cc4)cc3)N[C@@](Cc3ccccc3)(C(=O)OC)[C@H]2C1=O | -6.39% [at 2.33 µM] (inactive) | –
C[C@H](C(=O)CC(=O)OC(C)(C)C)[C@H](O)c1ccc(C(F)(F)F)cc1 | – | 79.4 µM (active)
CCOC(=O)c1cc2c(=O)n3ccccc3nc2n(CC2CCCO2)c1=NC(=O)c1ccccc1F (configuration not stated) | 10.2% (inactive) | –
Cc1ccc(C)c(NC(=O)CSC2=Nc3ccccc3N=C(c3ccc(F)cc3)C2)c1 | 5.92% (inactive) | –
Cc1cc(OCCCCOc2ccc(C#N)cc2)ccc1[N+](=O)[O-] | 30.7% [at 12.7 µM] (inactive) | –
O=C(NCCN1CCOCC1)c1cccc(S(=O)(=O)Nc2ccc(F)cc2)c1 | 8.8% [at 12.7 µM] (inactive) | –
O=C(c1ccc(Cl)c(S(=O)(=O)N2CCCCC2)c1)N1CCCCCC1 | 28.7% [at 102 µM] (inactive) | –
CCOC(=O)c1sc(NC(=O)COc2ncnc3ccccc23)c(C(=O)OCC)c1C | -4.04% (inactive) | –
CS(=O)(=O)Nc1ccc(C2=NN(S(C)(=O)=O)C(c3cccs3)C2)cc1 (configuration not stated) | -27.8% [at 102 µM] (inactive) | –
O=C(CSc1n[nH]c(-c2cccnc2)n1)Nc1ccc(Cl)cc1 | 27.2% [at 102 µM] (inactive) | –
CC(OC(=O)/C=C/c1ccccc1)C(=O)Nc1ccc(C(N)=O)cc1 (configuration not stated) | 0.935% [at 12.7 µM] (inactive) | –
CC(C)OC(=O)CN1C(=O)c2ccccc2C1=O | -1.86% [at 12.7 µM] (inactive) | –
CC(=O)c1ccc(OCCCC(=O)Nc2ccc(C)c(S(=O)(=O)N3CCOCC3)c2)cc1 | – | 50.1 µM (active)
C=CCn1c(SCc2ccc(C(=O)NCCO)cc2)nc2ccccc2c1=O | -5.22% [at 102 µM] (inactive) | –
Cc1ccc(S(=O)(=O)c2cn(Cc3ccccc3)c3cc(N4CCCC4)c(F)cc3c2=O)c(C)c1 | -8.52% (inactive) | –
Cc1ccccc1OCCC(=O)OCC(=O)NCCc1ccc(S(N)(=O)=O)cc1 | -2.83% [at 12.7 µM] (inactive) | –
CCN(CCCNC(=O)c1ccc(Sc2ccc(C)cc2)c(NC(C)=O)c1)c1cccc(C)c1 | – | 12.6 µM (active)

— PubChem BioAssay AID504332 (National Center for Advancing Translational Sciences (NCATS), 2011)
